Only some compounds are listed: those with a hit (about 3.8% of all), similar ones and a draw of the others.
ATXN2 expr inh – reduces ATXN2 reporter expression in HEK-293 cells | HEK-293 ATXN2-luciferase reporter, luminescence, 24 h | Potency, µM (top dose mostly 57 µM), for inactives: at the highest dose activity change, negative = inhibition, most hits filed as inhibitors | 360,000 compounds, 0.72% hits; note: % is set by controls: 0 for no effect and ±100 for the full control effect; nearly all actives have a fitted effect of over 55% in size
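ATXN2-luciferase reporter cells (luciferase flanked by upstream and downstream ATXN2 gene portions) were treated 24 h at 37 °C with compounds at up to 57 uM. SteadyGlo luminescence gave expression; GF-AFC fluorescence gave viability.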
HepG2 viability – counter-screen for TGF-b inhibitors: cytotoxicity in HepG2 cells; 410,000 compounds, 0.76% hits; AID 588856; HepG2 CAGA-GFP viability, ATP luminescence, 18 h; Potency, µM (doses to about 46.1 µM), without a hit: at the top dose activity change, negative = cytotoxicity, hits mostly cytotoxic
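CellTiter-Glo luminescence gave cytotoxicity after 18 hours at 37 degrees C. The cells were HepG2 CAGA-GFP in 1% FBS DMEM, stimulated with 500 pg/mL TGF-beta after compound addition. %Activity was normalised to no-cell wells (complete cell-killing) and DMSO (no toxicity), and curves were fitted and classified.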
S2 tox – reduces viability in counter-screen for ATXN expression inhibitors; S2 cells (HEK-293 line with an ATXN2-luciferase reporter) viability, CellTiter-Fluor protease fluorescence, 24 h; 400,000 compounds, 0.49% hits; Potency, µM (highest dose often 56.7 µM), most hits filed as cytotoxic; note: nearly all actives have a fitted effect of over 40% in size
Nrf2 block – inhibitors of Nrf2 signaling. A549 ARE-Fluc reporter, luciferase luminescence, 18-24 h. Potency, µM (titrated, usually from 46 µM), for the others: at the highest dose activity change, negative = inhibition, actives largely listed as inhibitors. 360,000 compounds, 2.1% hits. AID 504444; note: % is set by controls: 0 for no effect and ±100 for the full control effect; nearly all actives have a fitted effect of over 60% in size
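Concentration-response testing used A549 ARE_Fluc cells at 5000 cells/well. Following an 18-24 h compound incubation, viability was read by fluorescence (Ex 405/Em 525) and luciferase output by luminescence.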
TGFb inhibitor – inhibitors of TGF-b signaling; HepG2 CAGA-GFP TGF-b/SMAD3 reporter, GFP fluorescence, 18 h; TGF-beta stimulated, 500 pg/mL final; Potency, µM (top dose mostly 46.1 µM), for inactives: top-dose activity, negative = inhibition, hits mostly inhibitors; 410,000 compounds, 1.2% hits; note: % is set by controls: 0 for no effect and ±100 for the full control effect; nearly all actives have a fitted effect of over 65% in size
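First, reporter cells (HEPG2 CAGA-GFP) rested 2 h at 37 degrees C. Next, compounds were pinned in and TGF-beta added to 500 pg/mL final. After 18 h, GFP was imaged per cell and summed per well.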
A549 viability – A549 cytotoxicity, counter-screen for Nrf2 inhibitors; A549 ARE-Fluc cells, CellTiter-Fluor viability, 18-24 h; 390,000 compounds, 0.16% hits; Potency, µM (doses to about 46 µM), for the others: at the highest dose activity change, negative = cytotoxicity, most hits filed as inhibitors; note: % is set by controls: 0 for no effect and ±100 for the full control effect
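A549 ARE_Fluc cells in 5% FBS OPTI-MEM were exposed to compounds in concentration-response for 18-24 h at 37 deg C. Viability was read by CellTiter-Fluor fluorescence (Ex 405/Em 525) after 30 min, before the luciferase read.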
The depositor's hits bear a star; i = inactive; ? = inconclusive; . = no result given. Calls come from the whole dose curve; as a rule, active = well fitted curve in the direction sought with a large enough effect; inconclusive = small, poorly fitted or top-dose-only effect, or another doubt; inactive = no such curve, though single readings can be large; an effect the other way counts as inactive or inconclusive. Potency is the fitted concentration of half-maximal effect.

SMILES	ATXN2 expr inh	HepG2 viability	S2 tox	Nrf2 block	TGFb inhibitor	A549 viability
Cc1nc2c(C(=O)N(C)Cc3ccccc3)c[nH]n2c(=O)c1Cc1ccc(Cl)cc1	-31%	-31%	i	?	?	-23%
CC1=CC(=O)C=C(C)C1=NOS(=O)(=O)c1ccccc1	?	-112%	?	0%	?	1%
O=C(c1ccc2c3n(nc2c1)-c1ccccc1CO3)N1CCCCC1	-7%	7.1µM*	i	?	-11%	-5%
CCc1ccc(-n2c(SCc3ccccc3C)nc3[nH]ncc3c2=O)cc1	.	22µM*	.	.	.	-6%
CCN(CC)S(=O)(=O)c1ccc(N/N=C/c2ccc(O)cc2O)nc1	2.8µM*	-18%	?	?	-5%	-11%
CCOc1ccc(C(=O)CCN2CCCCCC2)cc1	4%	11µM*	i	4%	?	-2%
COc1ccc(-[n+]2c(C)cc(/C=C3\Sc4ccccc4N3C)cc2C)cc1	?	-74%	?	0.23µM*	102%	9.2µM*
COc1ccc(NC(=O)/C(Cl)=C(/Cl)S(=O)(=O)Cc2ccc(C)cc2)cn1	7.1µM*	5.6µM*	8.9µM*	.	?	?
CN(C)c1nc2c(N)ncnc2n1C1OC(CO)C(O)C1O (stereo unspecified)	5%	18%	i	14%	-1%	-2%
Cc1ccccc1C(=O)Nc1cccc(C(=O)N/N=C/c2cc(Cl)cc([N+](=O)[O-])c2O)c1	22µM*	-14%	i	?	-18%	-14%
Cc1cc(C(=O)OCC(=O)N2CC(=O)Nc3ccccc32)c(C)n1-c1ccccc1	-10%	-11%	i	?	-14%	1%
Cc1cc([N+](=O)[O-])ccc1N1C(=O)c2ccc(C(=O)Nc3ccccc3C(=O)O)cc2C1=O	.	8%	i	9%	7%	-9%
CCN(CC)CCC(c1ccc(OC)cc1)c1c(OC)cc(OC)c2c(C)cc(=O)oc12 (stereo unspecified)	.	18µM*	.	-5%	?	12µM*
C[C@H]1CN([C@@H](C)CO)C(=O)CCCn2nncc2CO[C@@H]1CN(C)C(=O)NC1CCCCC1	2%	0%	?	.	4%	.
CCOC(=O)c1ccc(NC(=O)C2CCN(C(=O)c3ccc(OC)c(OC)c3)CC2)cc1	-12%	-37%	i	23µM*	-30%	-12%
CC(C)[n+]1ccn(C2=C([O-])c3ccccc3C(=O)/C2=N\S(=O)(=O)c2ccccc2)c1	-41%	-128%	i	23µM*	20µM*	-8%
Cc1cccnc1CCNC(=O)CC1C(=O)NCCN1CC1CCCCC1 (stereo unspecified)	-5%	-15%	i	23µM*	-10%	2%
Cc1ccc(NC(=O)C2CCN(c3nnc(C)c4c(C)n(-c5ccccc5)nc34)CC2)cc1Cl	2%	8%	i	?	?	-6%
Cc1cccc(OCCCC(=O)Nc2nc3ccccc3[nH]2)c1	13µM*	-6%	i	?	?	-18%
CCCCC[n+]1ccn(C2=C([O-])c3ccccc3C(=O)/C2=N\S(=O)(=O)c2ccc(Br)cc2)c1	.	4µM*	i	?	1.6µM*	?
CC1(C)Cc2c(C#N)c(SCC(=O)c3ccccc3)nc(N3CCOCC3)c2CS1	-1%	-27%	i	16µM*	0%	-18%
CC(=O)Nc1nc(-c2ccccc2)c(-c2ccccc2)o1	.	2%	i	5%	-1%	4%
COc1ccccc1NC(=O)CN1CCN(CC(=O)Nc2ccc(C)c(F)c2)CC1	-22%	-6%	i	-2%	-13%	-3%
O=C1/C(=C/c2ccncc2)CCC/C1=C\c1ccncc1	14µM*	13µM*	?	?	3.2µM*	?
Cc1ccc(S(=O)(=O)N2CCN(CC(O)COc3ccccc3)CC2)cc1 (stereo unspecified)	-13%	6%	i	-26%	-3%	-3%
SMILES	ATXN2 expr inh	HepG2 viability	S2 tox	Nrf2 block	TGFb inhibitor	A549 viability
CCN(C[C@H]1N[C@@](CC)(C(=O)OC)[C@H]2C(=O)N(Cc3ccccc3)C(=O)[C@@H]12)C(=O)Nc1ccc(C)cc1	8%	-25%	i	21%	-21%	-1%
C(=N\N(Cc1ccccc1)c1ccccc1)/c1cccnc1	-28%	-12%	i	12%	?	0%
CN(c1ccccc1C(=O)O)S(=O)(=O)c1ccc2[nH]c(=O)oc2c1	.	-2%	.	1%	.	-7%
O=C(CSc1n[nH]c(-c2ccccn2)n1)Nc1ccc(Cl)cc1	20µM*	-1%	i	-17%	-21%	-3%
O=C1/C(=C/c2cccs2)SC(=S)N1c1cccc(O)c1	19%	-31%	i	13%	?	-2%
Cc1ccc(-n2[nH]c(C)c(C=Nc3ccc4[nH]c(=O)[nH]c4c3)c2=O)cc1	-9%	13µM*	i	-10%	?	-7%
C[C@@H]1CC[C@]2(C(=O)O)CC[C@]3(C)C(=CCC4[C@]56CC[C@@](O)(OC5)C(C)(C)C6CC[C@]43C)C2[C@H]1C (stereo partly specified)	?	-34%	25µM*	15µM*	?	-25%
C=CCN1C(=O)/C(=C/C=C2/N(CC)c3ccc(S(=O)(=O)N(C)C)cc3N2CC)SC1=S	.	-12%	0.89µM*	-12%	73%	?
N#CN1CCC(NS(=O)(=O)c2cccc(C(F)(F)F)c2)CC1	.	.	.	-19%	.	1%
O=C(Nc1ccc(-n2cnnn2)cc1)c1cn2ccccc2n1	4%	4%	i	10%	0%	9%
CCOc1ccc2nc(C)cc(Nc3cccc([N+](=O)[O-])c3)c2c1	28µM*	-101%	.	-3%	?	-21%
Fc1cccc(C2CCCCN2Cc2nc(C3CC3)no2)c1 (stereo unspecified)	12%	-7%	i	-8%	17%	1%
CCOc1ccc(NC(=S)NC(=O)/C=C/c2ccc(OC)c(OC)c2)c([N+](=O)[O-])c1	?	0%	?	21µM*	2%	?
Cn1cc(C2=C(c3cn(CCCSC(=N)N)c4ccccc34)C(=O)NC2=O)c2ccccc21	.	2µM*	.	.	0.71µM*	.

High-throughput results from PubChem BioAssay.
